# From PubChem
# The list is not random: actives were taken first. Their share in the collection is about 3%.
# PNC assembly inh: High Content Assay for Compounds that inhibit the Assembly of the Perinucleolar Compartment; PC3M PTB-GFP, PNC prevalence imaging, 16 h; hits give low values; activity change (PNC), negative = inhibition, % at 10 µM; hit rate 3.1% among 140,000; AID 2417, 2010;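 active = readout at or below -70, meaning at least 70% loss of cells showing the perinucleolar compartment, a nuclear body marking cancer cells; inconclusive = readout between -30 and a set limit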;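 note: plate controls were DMSO wells for no effect and camptothecin positive control wells for full effect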
#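 Compounds are pinned in duplicate onto adhered PC3M cells stably expressing GFP-tagged PTB and incubated 16 h at 37 C. Cells are then fixed, nuclei stained with Hoechst, and PNC-positive cells counted.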
# 15-hLO-2 inh: qHTS Assay for Inhibitors of 15-hLO-2 (15-human lipoxygenase 2). purified 15hLO-2, xylenol orange hydroperoxide absorbance. Potency, µM (titrated, usually from 57.1 µM), without a hit: at the top dose activity change, negative = inhibition, most hits filed as inhibitors. hit rate 0.56% among 110,000; note: potency is the fitted concentration of half-maximal effect; nearly all actives have a fitted effect of over 60% in size
#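 Enzyme 50 nM, AA 45 uM, 25 mM Hepes pH 7.5 + 0.01% Triton X-100; cpd preinc 15 min RT, rxn 90 min RT; stop/detect with 200 uM XO + 300 uM Fe(II) in 50 mM H2SO4, 30 min; A573/A405.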
# 12-hLO inh: qHTS Assay for Inhibitors of 12-hLO (12-human lipoxygenase). Potency, µM (titrated, usually from 57.1 µM), without a hit: top-dose activity change, negative = inhibition, actives largely listed as inhibitors. hit rate 0.12% among 150,000. purified 12-hLO, xylenol orange hydroperoxide absorbance. Polyunsaturated fatty acid lipoxygenase ALOX12 (Homo sapiens), P18054; note: potency is the fitted concentration of half-maximal effect; nearly all actives have a fitted effect of over 55% in size
#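 Hydroperoxide formation by human 12-lipoxygenase from 40 uM arachidonic acid was followed colorimetrically via ferric-xylenol orange complex, using the 573/405 nm absorbance ratio. Enzyme concentration was 150 nM, with 30 min reaction at room temperature.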
# IMPase cell inh: qHTS Assay for Identifying the Cell-Membrane Permeable IMPase Inhibitors | AID 901, 2007 | Inositol monophosphatase 1 (Rattus norvegicus), P97697 | 120,000 tested, under 10 active | CHO-M1 cells, IP1 accumulation, HTRF TR-FRET ratio | inhibition (IP1 accumulation), % at 46.1 µM; active = well fitted curve in the direction sought with a large enough effect in the signal ratio, not every such curve was filed as active; inconclusive = small, poorly fitted or top-dose-only effect, or a change in a side signal; inactive = no such curve, though single readings can be large or run the other way; the % refers to the signal ratio;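 note: cells stimulated with carbachol in lithium chloride buffer; plate controls were DMSO basal wells for no effect and reference inhibitor wells for full effect; higher means more IMPase inhibition seen as more IP1 and lower FRET ratio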
# Target sequence (P97697 whole entry, looked up): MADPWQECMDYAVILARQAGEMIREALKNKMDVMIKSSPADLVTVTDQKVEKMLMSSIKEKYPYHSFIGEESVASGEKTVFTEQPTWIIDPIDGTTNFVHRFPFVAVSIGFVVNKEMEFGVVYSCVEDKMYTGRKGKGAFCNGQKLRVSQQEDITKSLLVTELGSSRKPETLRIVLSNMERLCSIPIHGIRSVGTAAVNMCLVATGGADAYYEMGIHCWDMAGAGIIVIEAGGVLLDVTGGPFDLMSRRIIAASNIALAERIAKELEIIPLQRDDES
#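 CHO-M1 cells (CHO stably expressing M1 receptor), compound up to 46 uM final, stimulated with carbachol (50 uM as added) in buffer with 50mM LiCl, pH 7.4, 30 min at 37C. Cytosolic IP1 read by TR-FRET; AC50 from Hill fits.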
# Numbers without * were called inactive; ? = inconclusive; . = no result given; [ ] = remark or other dose. Unless noted, calls come from the whole dose curve; as a rule, active = well fitted curve in the direction sought with a large enough effect; inconclusive = small, poorly fitted or top-dose-only effect, or another doubt; inactive = no such curve, though single readings can be large; an effect the other way counts as inactive or inconclusive. Unless noted, % is set by controls: 0 for no effect and ±100 for the full control effect.
SMILES,PNC assembly inh,15-hLO-2 inh,12-hLO inh,IMPase cell inh
Cc1onc(-c2ccccc2Cl)c1C(=O)N1C=CC(C(F)(F)Cl)=NCC1,63,.,0%,4
Cc1ccc(C)c(Cc2c(C)nc3c(C(=O)NCc4ccc5c(c4)OCO5)cnn3c2C)c1,-92*,-1%,9%,2
O=C(NC1CCCCC1)c1sc(N2CCOCC2)nc1-c1ccccc1,42,.,1%,.
CCN(C(=O)CCC(=O)N(CC)c1ccccc1)c1ccccc1,20,.,8%,.
C(=C\c1nnc2c3ccccc3ncn12)/c1ccccc1,-97*,.,-3%,.
O=C(NCc1ccccn1)c1ccc(Cn2cc(Br)cn2)o1,17,-15%[11.4 µM],11%,-10[1.84 µM]
O=C1c2ccccc2S(=O)(=O)N1CC(O)COc1ccc(Cl)cc1 (configuration not stated),-17,-6%,-20%,4
COc1ccc(OC2C(=O)N(Cc3ccc(F)cc3)C2c2ccc(OC)c(OC)c2)cc1 (configuration not stated),34,6%,3%,0
CCN(C(=O)c1ccc(C(=O)N(CC)c2ccccc2C)cc1)c1ccccc1C,.,.,.,-3
O=S(=O)(c1ccc(Cl)cc1)N1CCCC1c1nc2ccccc2s1 (configuration not stated),6,-4%,-13%,6
CN(C)CC(C)(C)CNC(=O)c1ccc(Cc2nc3ccccc3[nH]2)cc1,.,.,-2%,.
O=C(NC1CCCCC1)C1Cc2ccccc2CN1S(=O)(=O)c1ccc(F)cc1 (configuration not stated),-100*,.,5%,16
O=C(NCCn1ccc2ccccc21)c1ccc(S(=O)(=O)N2CCCCC2)cc1,-81*,-1%,-6%,1
COc1cc(OC)c(-c2nn3c(-c4ccncc4)nnc3s2)cc1OC,-136*,-10%,4%,2
CCS(=O)(=O)c1ccc(-c2csc(-c3ccc(Cl)cc3)n2)c(Cl)c1Cl,?,3%,3%,-1
O=C1CCCN1c1ccc(S(=O)(=O)Oc2cccc(Cl)c2)cc1[N+](=O)[O-],-106*,-6%,-7%,3
Cc1ccc(NC(=O)/C=C/c2ccc(C)o2)c(C)c1,.,.,.,2
COCCN(C(=O)Nc1ccccc1)c1ccccc1C,-100*,.,-1%,-6
N#C/C(=C\c1ccc(N2CCOCC2)o1)c1ccccc1,-90*,10µM*,-14%,4
CCOC(=O)c1nn(-c2ccccc2)c2nnc(Cc3ccc(Cl)cc3)c(=O)n12,-6,.,1%,.
COCCn1c(=N)c(C(=O)NC2CCCC2)cc2c(=O)n3cc(C)ccc3nc21,.,.,.,2
CN1[C@H](Cc2ccccc2)C=C[C@]1(C)C(=O)NCC1CC1,.,-2%,-4%,.
CC(=O)Nc1cc(C(=O)N2CCCC2)ccc1S(=O)(=O)c1ccc(C)cc1,16,9%,-5%,-6
Cc1ccc(Nc2c(-c3ccc(N4CCOCC4)cc3)nc3ncccn23)cc1,34,.,2%,-13
O=C(Cn1c(CC(=O)N2CCCC2)nc2ccccc21)NCc1ccccc1,13,-7%,-5%,2
SMILES,PNC assembly inh,15-hLO-2 inh,12-hLO inh,IMPase cell inh
O=C(CCS(=O)(=O)c1cccc2nsnc12)N1CC(=O)N(CCc2ccccc2)C(=O)C1,?,1%,-1%,2
CCOC(=O)C1=C(C)NC(C)=C(C(=O)OCC)C1C(=O)OCC(=O)N1CCc2ccccc21,-99*,1%,-9%,5
O=C(NCC1CCCO1)C1CCN(S(=O)(=O)Cc2ccccc2)CC1 (configuration not stated),-108*,1%,-2%,-4
CCOC(=O)Cc1nnc(NC(=O)CSc2nncn2C)s1,-4,6%,-2%,-4
N#Cc1c(-c2ccc(F)cc2)cc(-c2cccnc2)nc1N,-89*,.,-1%,.
Cc1ccc(NC(=O)COC(=O)c2ccc3c(c2)C(=O)N(CCc2ccccc2)C3=O)c(C)c1,28,.,-2%,.
CCC/C=N/NC(=O)c1[nH]c2c([N+](=O)[O-])cccc2c1C,-113*,.,-1%,1
Cc1cc(C)nc(NS(=O)(=O)c2ccc(NC(=O)CN3C(=O)c4ccccc4C3=O)cc2)n1,-92*,-5%,9%,-3
CCCSc1cc(N2CCN(C)CC2)nc(-c2ccc(OC)cc2)n1,-81*,51%,3%,4
S=C(NCCc1ccccc1)N/N=C/c1c(Cl)cccc1Cl,7,.,-21%,3
O=C(CSc1nnc(CCCOc2ccc(Cl)cc2Cl)o1)Nc1ccc(C(=O)O)cc1,-86*,.,4%,.
CCOC(=O)C1=C(C)Nc2sc(C(=O)c3ccc(OC)cc3)c(N)c2C1c1ccc(C(=O)OC)cc1 (configuration not stated),167,.,-9%,.
COc1ccc(OCc2nnc(SC3CCOC3=O)n2-c2ccccc2)cc1 (configuration not stated),?,2%,3%,3
CN(C)/N=N/c1nc[nH]c1C(N)=O,.,-4%,-4%,.
Cc1ncoc1C(=O)Nc1nccs1,10,1%,10%,?
Cc1nc2ccccc2n1CC(=O)NCc1ccccc1,-103*,-7%,-1%,4
COCC(=O)NC1CCN(S(=O)(=O)c2ccc(C(=O)O)cc2)CC1,-122*,0%,-7%,5
CC1=C(C(=O)OC2CCCCCC2)C(c2cccc(Cl)c2)CC(=O)N1 (configuration not stated),.,.,.,12
CCOC(=O)c1cc(-c2ccccc2)n(CC(=O)Nc2ccc(OC)c(OC)c2)c1C,-88*,.,-2%,.
O=C(Nc1ccc(S(=O)(=O)NC2CCCCC2)cc1)c1ccc(Br)o1,?,-5%,-13%,3
CC(C)(C)c1ccc(/C=N/OCC(=O)NCc2ccc(F)cc2)cc1,-16,.,1%,.
COc1ccccc1/C=C/C(=O)OCCN1CCOCC1,-87*,.,5%,-4
O=C(O)CCCCCN1C(=O)/C(=C/c2ccncc2)SC1=S,?,.,0%,.
Cc1ccc(S(=O)(=O)N2CCN(c3ccc([N+](=O)[O-])c(NCCN4CCOCC4)c3)CC2)cc1,-83*,.,2%,1
CC(C)(C)C(=O)Nc1ccccc1C(=O)NCc1ccco1,-138*,-8%,-6%,-1
CCn1nnnc1SCC(=O)Nc1ccc(OC)cc1,-100*,.,1%,-13
CCN(CC)CC#CC(C)OCOCC#CCOC (configuration not stated),22,0%,-2%,-1
